The results in this text go back to the supplement of paper PMC5662767.

Counter-ions that a name gives are not always drawn.

For the test, the system named is Drosophila S2 cl14 SmoIP sensor cells. The experiment in a line: normalized SmoIP GFP fluorescence (untreated unstimulated = 0%, untreated Hh-stimulated = 100%); higher = more Smo activation sensor fluorescence. To be noted: compound concentration: 2 uM, 24 h.
Setting [1] is: stimulation: Hh conditioned medium (+Hh).
[2] abbreviates: stimulation: mock conditioned medium (-Hh).
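Also: flow cytometry read-out as median GFP intensity of gated cells, compounds added 30 min before Hh-conditioned or mock medium, mock-treated cells serving as unstimulated baseline.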

As for `C=CC(=O)Nc1ccc2ncnc(Nc3ccc(OCc4cccc(F)c4)c(Cl)c3)c2c1`, the “normalized SmoIP GFP fluorescence” value under setting [1] worked out at 99.1% and the “normalized SmoIP GFP fluorescence” value under setting [2] is -15.8%.
Turning to `Cc1cc2c(F)c(Oc3ncnn4cc(OC[C@@H](C)O)c(C)c34)ccc2[nH]1` [Brivanib], the “normalized SmoIP GFP fluorescence” value was determined as 97.5% under setting [1] and 0.489% under setting [2].
Turning to `CN1CCC(CNc2ccc3ncc(-c4cccc(OC(F)(F)F)c4)n3n2)CC1`, the “normalized SmoIP GFP fluorescence” value under setting [1] worked out at 122% and the “normalized SmoIP GFP fluorescence” value under setting [2] came out at 5.38%.
On the same counts, the results for `Cc1ccc2c(c1)C(=O)C1(O)CCN(c3ccccc3)C1=N2` (stereo not drawn) [blebbistatin] are 105% and -0.378%.
Turning to `CN[C@@H](C)C(=O)N[C@H](C(=O)N1CCC[C@H]1C(=O)Nc1snnc1-c1ccccc1)C1CCCCC1`, the “normalized SmoIP GFP fluorescence” value runs as follows: under setting [1], 85.6%; under setting [2], 4.68%.
On the same counts, the results for `FC(F)(F)c1ccc(/C=C/c2nc(COc3ccc(CCCCn4ccnn4)cc3)co2)cc1` [Mubritinib-TAK-165] are 149% and -0.747%.
Consider `O=C(C=Cc1ccccc1)NC(NC(=S)Nc1ccc(Cl)cc1)C(Cl)(Cl)Cl` (stereo not drawn), for which the “normalized SmoIP GFP fluorescence” value is 88.1% under setting [1] and -1.13% under setting [2].
As to `N#Cc1cc(CN2CCC(Nc3ncnc4sc(Cl)cc34)CC2)ccc1F`, the “normalized SmoIP GFP fluorescence” value was 129% under setting [1] and -12.6% under setting [2].
On the same counts, the results for `O=C(NOCC(O)CO)c1cc(Br)c(F)c(F)c1Nc1ccc(I)cc1F` (stereo not drawn) are 132% and 16.8%.
With `CC(=O)c1c(C)c2cnc(Nc3ccc(N4CCNCC4)cn3)nc2n(C2CCCC2)c1=O`, the “normalized SmoIP GFP fluorescence” value was 150% under setting [1] and 3.72% under setting [2].
Take `COc1ccc(-c2cc3c(C)nc(N)nc3n([C@H]3CC[C@H](OCCO)CC3)c2=O)cn1`: the “normalized SmoIP GFP fluorescence” value under setting [1] was 87.2% and the “normalized SmoIP GFP fluorescence” value under setting [2] is -29.5%.
On the same counts, the results for `COc1cc(Nc2ncc3c(n2)-c2ccc(Cl)cc2C(c2c(F)cccc2OC)=NC3)ccc1C(=O)O` are 89.5% and 83%.
With `O=C(C[S+]([O-])Cc1ccco1)NC/C=C\COc1cc(CN2CCCCC2)ccn1` (stereo not drawn) [lafutidine], the “normalized SmoIP GFP fluorescence” value is, setting by setting: under setting [1], 113%; under setting [2], -9.85%.
Consider `COc1ccc(-c2nc3ccc(C4=NNC(=O)CC4C)cc3[nH]2)cc1` (stereo not drawn) [Pimobendan(Vetmedin)], for which the “normalized SmoIP GFP fluorescence” value was determined as 104% under setting [1] and 4.8% under setting [2].
On the same counts, the results for `COC1=C2C[C@@H](C)C[C@H](OC)[C@H](O)[C@@H](C)/C=C(\C)[C@H](OC(N)=O)[C@@H](OC)/C=C\C=C(/C)C(=O)NC(=CC1=O)C2=O` [geldanamycin] are 209% and 46.6%.
For `NC(=O)c1ccc(-c2nc(-c3ccccn3)c(-c3ccc4c(c3)OCO4)[nH]2)cc1`, in that order: 130% and -2.96%.
With `c1ccc(-c2[nH]ncc2-c2ccnc3ccccc23)nc1`, the “normalized SmoIP GFP fluorescence” value under setting [1] was determined as 101% and the “normalized SmoIP GFP fluorescence” value under setting [2] was found to be 0.247%.
For `CCS(=O)(=O)Nc1ccc2c(c1)/C(=C(/Nc1ccc(CN3CCCCC3)cc1)c1ccccc1)C(=O)N2` [Hesperadin], in that order: 94.8% and 12.7%.
For the compound `C=CCc1ccc(O)c(-c2ccc(O)c(CC=C)c2)c1` [Honokiol], the “normalized SmoIP GFP fluorescence” value under setting [1] amounted to 104% and the “normalized SmoIP GFP fluorescence” value under setting [2] was -9.22%.
For `O=C1NC(=O)/C(=C/c2cccc(C(F)(F)F)c2)S1`, in that order: 107% and -9.04%.
For `N#Cc1ccc2[nH]c(O)c(-c3ccc(CN4CCOCC4)cn3)c2c1`, in that order: 108% and -4.35%.
On the same counts, the results for `CCOC(=O)[C@H](CCc1ccccc1)N[C@H]1CS[C@H](c2cccs2)CN(CC(=O)O)C1=O` [temocapril-hcl] are 111% and 0.785%.
Take `CC(=O)Oc1cc2c(s1)CCN(C(C(=O)C1CC1)c1ccccc1F)C2` (stereo not drawn) [Prasugrel]: the “normalized SmoIP GFP fluorescence” value by setting is: under setting [1], 107%; under setting [2], -2.42%.
On the same counts, the results for `O=C1NCCc2[nH]c(-c3ccncc3)cc21` are 164% and -0.477%.
As to `Cc1c(C(=O)NN2CCCCC2)nn(-c2ccc(Cl)cc2Cl)c1-c1ccc(Cl)cc1`, the “normalized SmoIP GFP fluorescence” value is, setting by setting: under setting [1], 107%; under setting [2], 2.46%.
For `COc1cc(CCc2cc(NC(=O)c3ccc(N4CC(C)NC(C)C4)cc3)n[nH]2)cc(OC)c1` (stereo not drawn), in that order: 114% and 2.97%.
`CCCCOc1cc(C(=O)NCCN(CC)CC)c2ccccc2n1` [dibucaine-cinchocaine-hcl]: the “normalized SmoIP GFP fluorescence” value is, setting by setting: under setting [1], 113%; under setting [2], 0.361%.
Turning to `CCN1CCN(Cc2ccc(-c3cc4c(N[C@H](C)c5ccccc5)ncnc4[nH]3)cc2)CC1`, the “normalized SmoIP GFP fluorescence” value runs as follows: under setting [1], 97%; under setting [2], 6.52%.
On the same counts, the results for `CCN1CCCC1CNC(=O)c1cc(S(=O)(=O)CC)c(N)cc1OC` (stereo not drawn) [Amisulpride] are 111% and 3.51%.
For `CC1CCc2cc(F)cc3c(=O)c(C(=O)O)cn1c23` (stereo not drawn) [flumequine], the “normalized SmoIP GFP fluorescence” value under setting [1] is 106% and the “normalized SmoIP GFP fluorescence” value under setting [2] is -3.79%.
In the case of `C[C@@]1(C(=O)Nc2ccc(F)nc2)CCCN1c1nc(Nc2cc(C3CC3)n[nH]2)c2cccn2n1`, the “normalized SmoIP GFP fluorescence” value stood at 230% under setting [1] and 60.9% under setting [2].
Take `Cc1cccc(C)c1OCC(=O)N[C@@H](Cc1ccccc1)[C@@H](O)C[C@H](Cc1ccccc1)NC(=O)[C@H](C(C)C)N1CCCNC1=O` [Lopinavir]: the “normalized SmoIP GFP fluorescence” value came to 117% under setting [1] and 6.52% under setting [2].
On the same counts, the results for `CCN(Cc1ccncc1)C(=O)C(CO)c1ccccc1` (stereo not drawn) [tropicamide] are 104% and -2.82%.
Regarding `CC(C)NCC(O)COc1cccc2ccccc12` (stereo not drawn) [propranolol-hcl], the “normalized SmoIP GFP fluorescence” value runs as follows: under setting [1], 111%; under setting [2], -1.63%.
